Source: PubChem BioAssay
The source made the active and inactive calls.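 The calls were made as follows, unless noted: active = fluorescence slope higher than the sample average by over 3 SD (cut at about -0.22 in these data, passing the limit was not always enough); inactive = the rest.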

Columns and labels:
[1] = inhibitors of TNFa-induced NFkB p65 translocation, primary screen, imaging, HUVEC, MLSMR starter and 10KST1 sets (AID 438;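 active = inhibition above 20% together with a positive visual image hit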;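 also: compound added about 3h40 before a 20 min TNFalpha stimulation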;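 as to inhibition: signal is the nuclear over cytoplasmic p65 intensity ratio per well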); details: HUVEC TNFa-induced p65 nuclear translocation; cell count: measured here: nuclei count (cytotoxicity indicator), at 2.08 µM; inhibition: at 2 µM, stronger effect = higher value, 0% TNFa-plus-vehicle, 100% no-TNFa wells
[2] = reduction of polyQ htt aggregates in cells – imaging, exon1htt(103Q)mCFP cells, high-content imaging, primary screen (AID 483;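 active = visual image review flags a hit and inhibition of aggregation exceeds 20%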;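 also: compound exposure lasted 3 days before fixation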;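 as to nuclei count: percent of the per-plate median nuclei count of sample wells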); details: exon1htt(103Q)mCFP cell line, aggregate imaging, at 2 µM; inhibition of aggregation: stronger effect = higher value; nuclei count: measured here: cell count, toxicity
[3] = endothelial E-selectin expression blockers – imaging, HUVEC, immunofluorescence, MLSMR starter and 10KST1 sets, primary screen (AID 487;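 active = visually confirmed hit in the image check and inhibition above 20%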;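 as to inhibition: signal is fraction of cell area covered by stained E-selectin grains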;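 as to nuclei count: 100% = median nuclei count of all wells on the same plate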); details: HUVEC TNFalpha-induced E-selectin immunofluorescence imaging, at 2 µM; inhibition: stronger effect = higher value; nuclei count: measured here: cell number, toxicity
[4] = target: Voltage-gated potassium channel subunit beta-2 (Rattus norvegicus) (UniProt P62483); assay: inhibitors of rat Kvbeta2 reductase activity – biochemical, NADPH fluorescence, primary screen (AID 622); details: recombinant KvBeta, 4-cyanobenzaldehyde reduction, at 10 µM, stronger effect = higher value;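 also: slope of raw intensity against log time taken from 70 to 1610 s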
[5] = target: Voltage-gated potassium channel subunit beta-2 (Rattus norvegicus) (UniProt P62483); assay: enhancers of rat Kvbeta2 NADPH turnover – biochemical, NADPH fluorescence, primary screen (AID 623;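 active = NADPH fluorescence slope more negative than the mean of all samples by about 3 SD, 99.7% confidence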;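 also: fluorescence intensity change per second fitted from 20 to 320 s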); details: Recombinant KvBeta, NADPH fluorescence decrease slope, 10 min; at 10 µM; stronger effect = lower value
[6] = target: Alpha-2C adrenergic receptor (Homo sapiens) (UniProt P18825); assay: compounds altering alpha2C-coupled GIRK flux – cell-based, HEK293 alpha2C/GIRK1/2, thallium flux, primary screen (AID 624;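 active = fluorescence slope after compound addition differing from the mean of all screened samples at 99.7% confidence, in either direction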;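 also: slope of fluorescence ratio to pre-addition baseline per second over 15 to 24 s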); details: thallium flux BTC fluorescence, at 10 µM, actives lie on both sides
[7] = blockers of RIG-like receptor reporter activation – cell-based, Sendai virus stimulus, luciferase, 10K MLSCN set, TLR/RLR signaling modifier project, primary screen (AID 602276;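 active = inhibition at or above 50% at 10 µM; inactive = inhibition below 50%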;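 also: firefly luciferase from ISG56 promoter only with Renilla not read in this screen; 0% = Sendai virus plus DMSO and 100% = medium plus DMSO without virus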); details: HEK293 RL24 IRF3 luciferase reporter, at 10 µM, stronger effect = higher value
[8] = TLR3 IRF3 reporter activation blockers – cell-based, poly I:C stimulus, luciferase, 10K MLSCN set, primary screen (AID 602277;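 active = inhibition of the reporter signal at or above 50%; inactive = inhibition below 50%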); details: HEK293-TLR3 RL24 IRF3 luciferase reporter, at 10 µM, stronger effect = higher value

Chain of Voltage-gated potassium channel subunit beta-2 (Rattus norvegicus) (P62483 whole entry, looked up): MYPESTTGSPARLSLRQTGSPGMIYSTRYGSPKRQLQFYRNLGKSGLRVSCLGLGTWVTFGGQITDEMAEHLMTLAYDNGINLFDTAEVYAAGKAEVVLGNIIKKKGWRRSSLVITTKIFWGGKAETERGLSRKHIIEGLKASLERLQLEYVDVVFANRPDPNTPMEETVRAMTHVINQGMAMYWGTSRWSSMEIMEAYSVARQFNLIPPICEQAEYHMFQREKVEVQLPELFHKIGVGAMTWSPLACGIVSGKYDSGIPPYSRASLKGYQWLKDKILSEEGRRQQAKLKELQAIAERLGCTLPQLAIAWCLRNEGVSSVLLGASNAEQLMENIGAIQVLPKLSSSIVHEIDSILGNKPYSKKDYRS
Chain of Alpha-2C adrenergic receptor (Homo sapiens) (P18825 whole entry, looked up): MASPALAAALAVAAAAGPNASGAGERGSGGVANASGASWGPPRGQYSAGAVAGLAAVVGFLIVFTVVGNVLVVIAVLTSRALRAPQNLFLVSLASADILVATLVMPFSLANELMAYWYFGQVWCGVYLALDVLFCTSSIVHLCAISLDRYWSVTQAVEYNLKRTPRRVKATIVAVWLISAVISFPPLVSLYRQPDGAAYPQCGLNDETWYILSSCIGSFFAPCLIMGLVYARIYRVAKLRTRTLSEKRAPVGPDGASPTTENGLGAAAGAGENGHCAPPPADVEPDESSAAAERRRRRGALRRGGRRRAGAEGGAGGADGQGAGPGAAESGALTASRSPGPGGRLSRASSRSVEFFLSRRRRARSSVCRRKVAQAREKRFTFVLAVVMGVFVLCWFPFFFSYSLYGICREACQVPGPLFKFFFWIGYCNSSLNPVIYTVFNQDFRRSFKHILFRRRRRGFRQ

SMILES	cell count [1]	inhibition [1]	inhibition of aggregation [2]	nuclei count [2] [%]	inhibition [3]	nuclei count [3] [%]	fluorescence slope [4]	NADPH fluorescence slope [5]	slope [6]	inhibition [7]	inhibition [8]
CC(Sc1nc(-c2ccccc2)cc(C(F)(F)F)n1)C(=O)N1CCCC1 (stereo not drawn)	698	-1.1% (inactive)	-38.4% (inactive)	118	-83% (inactive)	133	-0.506 (inactive)	3.3e-05 (inactive)	0.00611 (inactive)	5.88% (inactive)	16.9% (inactive)
CCOC(=O)c1cnn(-c2cc(C)nc3c(-c4ccccc4)c(C)nn23)c1N	645	-7.8% (inactive)	7.9% (inactive)	124	-27.2% (inactive)	120	-0.625 (inactive)	-3.2e-05 (inactive)	0.00566 (inactive)	14.6% (inactive)	17.2% (inactive)
COC(=O)CNC(=O)COC(=O)c1cc(Cl)cc(Cl)c1N	473	4.7% (inactive)	-2% (inactive)	112	-81.4% (inactive)	123	-0.41 (inactive)	1.6e-05 (inactive)	0.0054 (inactive)	-8.86% (inactive)	3.33% (inactive)
COc1ccc(CCNC(=O)C2(C)CCC(=O)N2Cc2ccc3c(c2)OCO3)cc1OC (stereo not drawn)	822	0.6% (inactive)	18.7% (inactive)	106	-37.2% (inactive)	116	-0.59 (inactive)	-3.7e-05 (inactive)	0.00743 (inactive)	8.58% (inactive)	36.6% (inactive)
Cc1nn(C)cc1NC(=O)CCSc1nc(-c2ccco2)cc(C(F)(F)F)n1	452	-13.9% (inactive)	-12.3% (inactive)	107	35.1% (inactive)	106	-0.615 (inactive)	-1.6e-06 (inactive)	0.00399 (inactive)	-8.54% (inactive)	-43.3% (inactive)
COc1ccc(S(=O)(=O)N2CN(Cc3ccco3)c3nc4ccccc4nc32)cc1	600	-3.6% (inactive)	-1.4% (inactive)	82.9	-118% (inactive)	134	-0.605 (inactive)	-1.5e-05 (inactive)	0.00619 (inactive)	10.9% (inactive)	20% (inactive)
CN1CCN(C(=O)NC2CCCN2S(=O)(=O)c2ccc(Cl)cc2)CC1 (stereo not drawn)	528	-20.6% (inactive)	11.5% (inactive)	106	31.3% (inactive)	105	-0.493 (inactive)	-5.8e-05 (inactive)	0.00636 (inactive)	0.971% (inactive)	21.8% (inactive)
Cc1ccccc1OCCCN1C(=O)C(=O)c2cccc(C)c21	833	3.7% (inactive)	5% (inactive)	108	-81.4% (inactive)	113	-0.575 (inactive)	-5e-05 (inactive)	0.00604 (inactive)	5.45% (inactive)	-4.08% (inactive)
O=C(CN1C(=O)NC2(CCCCC2)C1=O)Nc1ccc(S(=O)(=O)N2CCOCC2)cc1	460	5.2% (inactive)	-2.3% (inactive)	93.7	29.7% (inactive)	96.2	-0.49 (inactive)	-7.9e-06 (inactive)	0.00589 (inactive)	9.77% (inactive)	34.3% (inactive)
COC(=O)c1ccc(C2CC(=O)Nc3cc(OC)c(OC)c(OC)c32)cc1 (stereo not drawn)	416	3.3% (inactive)	11.2% (inactive)	90.4	-82.3% (inactive)	157	-0.424 (inactive)	-3.3e-05 (inactive)	0.00514 (inactive)	11.7% (inactive)	25.2% (inactive)
CC(C)(O)C1=NOC(c2ccccc2)C1 (stereo not drawn)	647	-6.5% (inactive)	-4.9% (inactive)	98.5	-43.3% (inactive)	99.1	-0.411 (inactive)	1.7e-07 (inactive)	0.00603 (inactive)	6.77% (inactive)	22.8% (inactive)
C=CCNC(=O)c1cccc(Br)c1	399	6.3% (inactive)	-3.3% (inactive)	101	-24.7% (inactive)	115	-0.448 (inactive)	1.8e-05 (inactive)	0.00497 (inactive)	-5.88% (inactive)	7.57% (inactive)
CS(=O)(=O)c1ccc2nc(NC(=O)C3C4C=CC(C4)C3C(=O)O)sc2c1 (stereo not drawn)	475	12.5% (inactive)	0.5% (inactive)	96.1	-113% (inactive)	115	-0.41 (inactive)	1e-05 (inactive)	0.00376 (inactive)	1.15% (inactive)	6.4% (inactive)
O=C(CSc1n[nH]c(-c2cccs2)n1)N1CCN(S(=O)(=O)c2ccccc2)CC1	785	13.3% (inactive)	4.1% (inactive)	104	-77% (inactive)	140	-0.639 (inactive)	3e-05 (inactive)	0.0053 (inactive)	17% (inactive)	28.7% (inactive)
CS(=O)(=O)N(Cc1nc2sc3c(c2c(=O)[nH]1)CCCC3)C1CCCCC1	352	0.8% (inactive)	-9.4% (inactive)	106	-6.2% (inactive)	110	-0.612 (inactive)	-4.9e-05 (inactive)	0.00352 (inactive)	4.56% (inactive)	14.4% (inactive)
COc1ccc(CC(=O)Nc2c3c(nn2-c2cccc(Cl)c2)CS(=O)C3)cc1 (stereo not drawn)	466	5.7% (inactive)	-8.1% (inactive)	101	-43.1% (inactive)	87.6	-0.492 (inactive)	2.6e-05 (inactive)	0.00562 (inactive)	9.81% (inactive)	14.2% (inactive)
O=C(CCNC(=O)c1ccc(Br)o1)NC1CCCC1	507	-18.2% (inactive)	35.3% (inactive)	77.7	-29.9% (inactive)	87.3	-0.365 (inactive)	-5e-05 (inactive)	0.00549 (inactive)	14.4% (inactive)	13.1% (inactive)
CCN(Cc1ccccc1)C(c1ccncc1)c1nnnn1C(C)(C)C (stereo not drawn)	618	11.6% (inactive)	-32% (inactive)	122	-42.3% (inactive)	116	-0.606 (inactive)	-3.2e-05 (inactive)	0.0048 (inactive)	17.8% (inactive)	21.6% (inactive)
O=C(c1ccccc1Cl)N1CCc2ccccc2C1	645	-4.9% (inactive)	17.3% (inactive)	97.3	-68.8% (inactive)	112	-0.478 (inactive)	-0.000194 (inactive)	0.00482 (inactive)	-6.82% (inactive)	-17% (inactive)
CC(=O)OC(C(=O)NC1CCCCC1)c1ccncc1 (stereo not drawn)	614	-8.1% (inactive)	-3.6% (inactive)	105	-147% (inactive)	107	-0.498 (inactive)	-3e-05 (inactive)	0.00464 (inactive)	8.21% (inactive)	13.3% (inactive)
CCOc1cc(C(=O)N2CCN=C2SC)cc(OCC)c1OCC	227	-4.9% (inactive)	-39.5% (inactive)	109	-24.8% (inactive)	108	-0.595 (inactive)	4.6e-06 (inactive)	0.00661 (inactive)	15.5% (inactive)	24.3% (inactive)
O=C(Nc1nonc1NC(=O)C1CCCCC1)C1CCCCC1	396	10.2% (inactive)	-7.6% (inactive)	108	-71.5% (inactive)	127	-0.473 (inactive)	3.9e-06 (inactive)	0.00459 (inactive)	13.6% (inactive)	22.8% (inactive)
c1ccc2c(c1)Cc1cc(CN3CCOCC3)ccc1-2	343	-8% (inactive)	-2.2% (inactive)	110	-77.5% (inactive)	128	-0.415 (inactive)	-8.5e-05 (inactive)	0.00531 (inactive)	-50.9% (inactive)	-105% (inactive)
Cc1ccc(CCNC(=O)C2CCN(S(=O)(=O)c3ccc4c(c3)CCC(=O)N4)CC2)cc1	742	2.2% (inactive)	-19.2% (inactive)	114	27% (inactive)	102	-0.56 (inactive)	1.8e-05 (inactive)	0.00653 (inactive)	-8.22% (inactive)	-0.993% (inactive)
COc1ccc(NC(=O)COc2ccccc2)c(OC)c1	404	8.8% (inactive)	-15.2% (inactive)	106	1.1% (inactive)	108	-0.418 (inactive)	-4.6e-05 (inactive)	0.00449 (inactive)	-32.8% (inactive)	-89.1% (inactive)
O=C(O)C1C2CCC(O2)C1C(=O)NCCC1=CCCCC1 (stereo not drawn)	465	10.4% (inactive)	-18.3% (inactive)	105	-112% (inactive)	117	-0.331 (inactive)	-5.8e-05 (inactive)	0.0055 (inactive)	1.86% (inactive)	13.6% (inactive)
CC(=O)SCCC(=O)Nc1ccccc1	646	-1.4% (inactive)	-12.1% (inactive)	122	-61.7% (inactive)	108	-0.498 (inactive)	3.1e-06 (inactive)	0.00709 (inactive)	20.3% (inactive)	28.9% (inactive)
COc1ccc(NC(=O)CSc2nc3c(c(=O)n2-c2ccccc2OC)SCC3)cc1	726	-6.7% (inactive)	-10.4% (inactive)	107	-25.6% (inactive)	106	-0.568 (inactive)	-5.1e-05 (inactive)	0.00646 (inactive)	4.03% (inactive)	31% (inactive)
